{
  "source": "PubChem BioAssay AID372",
  "about": "(MTDP, 2006)",
  "note": "Where “and” joins values, the source holds several entries; their conditions need not be identical. Identical values can stand only once. The campaign covered roughly 100,000 compounds. About 770 (0.77%) were called active. Cut-off read from the data, not from the text of the source: active = inhibition above about 50%; inactive = the rest. The full list was thinned out, with actives kept by preference.",
  "data": [
    {"target": "Gag-Pol polyprotein (Human immunodeficiency virus type 1 group M subtype B (isolate HXB2)) (UniProt P04585)", "assay": "RNase H inhibition, HIV 1 Gag Pol polyprotein, FRET biochemical assay, screening (AID 372)", "details": "HIV-1 RT RNase H, FRET RNA/DNA substrate fluorescence; at 10 µM; hits give high values", "values": [
      {"smiles": "COc1ccc(Br)cc1CN1CCN(C(=O)COc2ccc(Cl)cc2)CC1", "inhibition": "52% (active)"},
      {"smiles": "COc1cc(/C=C2\\C(=O)NC(=O)N(c3ccccc3)C2=O)c([N+](=O)[O-])cc1OC", "inhibition": "5% (inactive)"},
      {"smiles": "COc1ccc(Br)cc1CN1CCN(C(=O)COc2ccccc2)CC1", "inhibition": "42% (inactive)"},
      {"smiles": "N/C(=N\\[N+](=O)[O-])N/N=C/c1ccc(-c2ccc(Cl)cc2)o1", "inhibition": "6% (inactive)"},
      {"smiles": "Cc1ccccc1CN1CCN(C(=O)COc2ccc3ccccc3c2)CC1", "inhibition": "42% (inactive)"},
      {"smiles": "O=C1NC(=O)C(=Cc2cn(-c3ccccc3)nc2-c2ccc(F)cc2)C(=O)N1", "inhibition": "53% (active)"},
      {"smiles": "Clc1ccc(N2CCN(CCc3ccccc3)CC2)cc1", "inhibition": "14% (inactive)"},
      {"smiles": "CC(C)OC(=O)N1CCN(/C(N)=N/[N+](=O)[O-])CC1", "inhibition": "7% (inactive)"},
      {"smiles": "N/C(=N\\[N+](=O)[O-])N/N=C\\c1ccc(-c2ccc(Cl)c([N+](=O)[O-])c2)o1", "inhibition": "56% (active)"},
      {"smiles": "Cc1cc(OCc2ccc(Cl)cc2)c2c3c(c(=O)oc2c1)CCC3", "inhibition": "3% (inactive)"},
      {"smiles": "Cc1ccc(-n2c(C)cc(/C=C3/C(=O)NC(=O)N(Cc4ccco4)C3=O)c2C)cc1", "inhibition": "16% (inactive)"},
      {"smiles": "O=C(COc1ccc2ccccc2c1)N1CCN(Cc2ccc3c(c2)OCO3)CC1", "inhibition": "17% (inactive)"},
      {"smiles": "O=[N+]([O-])c1ccccc1CNCCc1ccc(F)cc1", "inhibition": "1% (inactive)"},
      {"smiles": "O=C(c1cccs1)C1CN2CCC1CC2", "note": "(centres undefined)", "inhibition": "0% (inactive)"},
      {"smiles": "O=c1c2ccccc2nc(-c2ccc(Cl)cc2Cl)n1-c1nccs1", "inhibition": "6% (inactive)"},
      {"smiles": "CCOC(=O)C1=C(C)OC(N)=C(C(=O)OCCOC)C12C(=O)Nc1ccccc12", "note": "(centres undefined)", "inhibition": "0% (inactive)"},
      {"smiles": "CCOc1ccc(N2C(=O)CC(=O)NC2=S)cc1", "inhibition": "11% (inactive)"},
      {"smiles": "O=C(COc1ccc([N+](=O)[O-])cc1)Nc1ccc(Br)cc1C(=O)c1ccccc1", "inhibition": "49% (inactive)"},
      {"smiles": "C=CCN1C(=O)/C(=C\\c2ccc(-c3cccc(Cl)c3Cl)o2)C(=O)NC1=S", "inhibition": "55% (active)"},
      {"smiles": "N#CC(C#N)=Cc1ccc(C(F)(F)F)cc1", "inhibition": "1% (inactive)"},
      {"smiles": "O=C1NC(=O)C(=Cc2ccc(N3CCOCC3)c([N+](=O)[O-])c2)C(=O)N1", "inhibition": "0% (inactive)"},
      {"smiles": "O=C1NC(=S)NC(=O)C1=Cc1ccc(-c2cc(Cl)ccc2Cl)o1", "inhibition": "0% (inactive)"},
      {"smiles": "O=C1NC(=O)N(Cc2ccco2)C(=O)/C1=C\\c1cn(Cc2ccccc2)c2ccccc12", "inhibition": "23% (inactive)"},
      {"smiles": "O=C1NC(=S)NC(=O)C1=Cc1ccc(-c2ccc(Br)c(Cl)c2)o1", "inhibition": "54% (active)"},
      {"smiles": "CCOc1cccc(=[O+]CC)c2c(C)oc(C)c12", "inhibition": "2% (inactive) and 12% (inactive)"},
      {"smiles": "O=C1NC(=O)N(Cc2ccccc2)C(=O)/C1=C/c1ccc(O)c(O)c1", "inhibition": "11% (inactive)"},
      {"smiles": "Cc1cc(-c2ccc(C=C3C(=O)NC(=S)NC3=O)o2)cc([N+](=O)[O-])c1C", "inhibition": "35% (inactive)"},
      {"smiles": "COc1cccc(C=C2C(=O)NC(=S)NC2=O)c1", "inhibition": "7% (inactive)"},
      {"smiles": "CC12CCC3C(CC=C4CC(O)CCC43C)C1C/C(=C\\c1ccc([N+](=O)[O-])cc1)C2=O", "note": "(centres undefined)", "inhibition": "55% (active)"},
      {"smiles": "Oc1c(I)cc(I)cc1CN1CCN(c2ccccc2F)CC1", "inhibition": "8% (inactive)"},
      {"smiles": "Cc1ccccc1N1CCN(Cc2ccc(Cl)cc2Cl)CC1", "inhibition": "2% (inactive)"},
      {"smiles": "Cc1ccc(-c2nn(-c3ccccc3)cc2C=C2C(=O)NC(=S)NC2=O)o1", "inhibition": "21% (inactive)"},
      {"smiles": "CCOC(=O)C1=C(N)OC(C)=C(C(C)=O)C12C(=O)Nc1ccccc12", "note": "(centres undefined)", "inhibition": "10% (inactive)"},
      {"smiles": "O=C(O)c1cn(Cc2ccccc2)c2ccccc12", "inhibition": "8% (inactive)"},
      {"smiles": "CCN1C(=O)/C(=C/c2cccn2C)C(=O)NC1=S", "inhibition": "51% (active)"},
      {"smiles": "Cc1cc(C)cc(N2C(=O)NC(=O)/C(=C\\c3cccn3-c3ccccc3)C2=O)c1", "inhibition": "28% (inactive)"},
      {"smiles": "CN1C(=O)C(=Cc2ccc(N3CCCCCC3)o2)C(=O)N(C)C1=S", "inhibition": "26% (inactive)"},
      {"smiles": "O=C1NC(=S)NC(=O)C1=Cc1cccc(OS(=O)(=O)c2ccc3ccccc3c2)c1", "inhibition": "53% (active)"},
      {"smiles": "COc1cccc(C=C2C(=O)NC(=O)NC2=O)c1OC", "inhibition": "10% (inactive)"},
      {"smiles": "CN1C(=O)C(=Cc2ccc(-c3cccc([N+](=O)[O-])c3)o2)C(=O)N(C)C1=S", "inhibition": "21% (inactive)"},
      {"smiles": "O=C(COc1ccc2ccccc2c1)N1CCN(Cc2ccc(F)cc2)CC1", "inhibition": "0% (inactive)"},
      {"smiles": "O=C(COc1ccc2ccccc2c1)N1CCN(Cc2ccccc2[N+](=O)[O-])CC1", "inhibition": "50% (active)"},
      {"smiles": "O=C1NC(=O)C(=Cc2ccccc2F)C(=O)N1", "inhibition": "3% (inactive)"},
      {"smiles": "O=C1NC(=S)N(c2cccc(Cl)c2Cl)C(=O)/C1=C/c1ccc(-c2ccc(C(=O)O)cc2)o1", "inhibition": "12% (inactive)"},
      {"smiles": "CSc1ccc(CN2CCN(c3ccccc3C)CC2)cc1", "inhibition": "7% (inactive)"},
      {"smiles": "O=C(COc1ccc2ccccc2c1)N1CCN(Cc2ccc([N+](=O)[O-])cc2)CC1", "inhibition": "13% (inactive)"},
      {"smiles": "C=CCN1C(=O)NC(=O)C(=Cc2cccn2C)C1=O", "inhibition": "0% (inactive)"},
      {"smiles": "O=C1NC(=S)N(c2cccc(Br)c2)C(=O)/C1=C/c1ccco1", "inhibition": "98% (active)"},
      {"smiles": "O=C1NC(=S)NC(=O)C1=Cc1ccc(-c2ccc(C(=O)O)c(Cl)c2)o1", "inhibition": "17% (inactive)"},
      {"smiles": "COc1ccc(C=C(C#N)C#N)cc1C", "inhibition": "44% (inactive)"},
      {"smiles": "COc1ccc(CN2CCN(Cc3cccc(OC)c3)CC2)cc1", "inhibition": "7% (inactive)"},
      {"smiles": "CCOc1ccc(C=C2C(=O)NC(=S)NC2=O)cc1", "inhibition": "12% (inactive)"},
      {"smiles": "C=CCN1C(=O)NC(=O)/C(=C/c2ccc(O)c(O)c2)C1=O", "inhibition": "60% (active)"},
      {"smiles": "CN1C(=O)NC(=O)/C(=C/c2ccc(-c3cccc([N+](=O)[O-])c3)o2)C1=O", "inhibition": "14% (inactive)"},
      {"smiles": "CC12CCC3C(CC=C4CC(O)CCC43C)C1C/C(=C\\c1ccc(F)cc1)C2=O", "note": "(centres undefined)", "inhibition": "11% (inactive)"},
      {"smiles": "COc1ccc(N2C(=O)/C(=C\\c3ccoc3)C(=O)NC2=S)cc1", "inhibition": "44% (inactive)"},
      {"smiles": "O=C1NC(=S)NC(=O)C1=Cc1ccc(OCc2ccc(Br)cc2)cc1", "inhibition": "59% (active)"},
      {"smiles": "Cc1cccc(-n2c(/C=C3\\C(=O)Nc4ccccc43)nc3ccc(I)cc3c2=O)c1", "inhibition": "15% (inactive)"},
      {"smiles": "N/C(=N\\[N+](=O)[O-])N/N=C\\c1ccc(-c2ccc([N+](=O)[O-])cc2)o1", "inhibition": "28% (inactive)"},
      {"smiles": "O=C1NC(=S)N(c2ccccc2)C(=O)/C1=C/c1ccco1", "inhibition": "36% (inactive)"},
      {"smiles": "C=CCOC(=O)C1=C(C)OC(N)=C(C(=O)OCC)C12C(=O)Nc1ccccc12", "note": "(centres undefined)", "inhibition": "2% (inactive)"},
      {"smiles": "O=c1c2ccccc2nc(-c2ccccn2)n1-c1ccc(Cl)cc1", "inhibition": "4% (inactive)"},
      {"smiles": "O=C1NC(=S)NC(=O)C1=Cc1ccc(-c2cc(Cl)c([N+](=O)[O-])cc2Cl)o1", "inhibition": "50% (active)"},
      {"smiles": "Cc1c(-c2ccc(C=C3C(=O)NC(=S)NC3=O)o2)ccc([N+](=O)[O-])c1C", "inhibition": "43% (inactive)"}
    ]}
  ]
}
